# High-throughput results: PubChem, National Center for Advancing Translational Sciences (NCATS)
# DT40 TDP1 no CPT – qHTS for Inhibitors of human tyrosyl-DNA phosphodiesterase 1 (TDP1): qHTS in cells in absence of CPT; hit rate 15% among 420,000; Potency, µM (top dose mostly 46.2 µM), for the others: at the top dose activity change, negative = growth inhibition, most hits filed as inhibitors; AID 686978, 2013; DT40 Tdp1-/- hTDP1 cells, no CPT, ATP luminescence, 48 h; further: nearly all actives have a fitted effect of over 55% in size
#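 Chicken DT40 Tdp1-/- cells stably complemented with human TDP1 were seeded at 400 cells/well with DMSO in place of 20 nM camptothecin. After compound pinning, cells grew at least 48 hr at 37 °C; viability read by CellTiter-Glo luminescence.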
# KB-V1 MDR tox – kills drug-selected multidrug resistant KB-V1 cells. KB-V1 MDR cells viability, CellTiter-Glo, 72 h. Potency, µM (doses to about 46.1 µM), actives largely listed as cytotoxic. hit rate 3.4% among 400,000. AID 1347076; further: nearly all actives have a fitted effect of over 60% in size
#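 KB-V1, DMEM (no phenol red) + 10% FBS; cpd pin-transferred, titration series; 72 h, 37 degrees C; CellTiter-Glo, luminescence. Data normalized, curve-fit.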
# HT1080 IDH1KD tx – HT-1080 IDH1 knockdown cell toxicity (counter line); HT-1080 IDH1 knockdown viability, ATP luminescence, 48 h; Potency, µM (highest dose often 46.1 µM), without a hit: at the top dose activity, negative = toxicity, usual class: cytotoxic; hit rate 2% among 360,000; AID 686971;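 further: 0% = DMSO wells and -100% = cell-free medium wells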
#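 Luminescent ATP read-out (CellTiter-Glo, 10 min at room temperature) after 48 h compound exposure at 37 °C gave viability of IDH1-knockdown HT-1080 cells. Activity was normalised to DMSO and cell-free wells, then fitted as concentration-response curves.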
# KB-3-1 tox – kills parental KB-3-1 adenocarcinoma cells. Potency, µM (titrated, usually from 46.1 µM), most hits filed as cytotoxic. KB-3-1 viability, CellTiter-Glo ATP luminescence, 72 h. hit rate 1.4% among 400,000; further: nearly all actives have a fitted effect of over 60% in size
#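 Cytotoxicity in the drug-sensitive parental line KB-3-1 was scored as loss of CellTiter-Glo luminescence following 72 h incubation with compound. Values come from curve fitting of normalized concentration-response data.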
# HT1080NT lethal – kills 2HG-producing HT-1080-NT fibrosarcoma cells; Potency, µM (highest dose often 46.1 µM), without a hit: at the highest dose activity, negative = less viability, hits mostly cytotoxic; HT-1080-NT fibrosarcoma viability, CellTiter-Glo ATP luminescence, 48 h; hit rate 1.6% among 360,000; AID 686970;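 further: NT is the 2HG producing partner of a matched IDH1 knockdown line; 0% = DMSO-treated cells and -100% = media-only wells without cells; nearly all actives have a fitted effect of over 55% in size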
#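 Read-out is CellTiter-Glo luminescence after 10 minutes at room temperature, following 48 hours' compound treatment of HT-1080-NT cells (750 cells/well, RPMI, 5% FBS, 37 degrees C).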
# TDP1 cell CPT – DT40-hTDP1 cell growth loss with CPT. chicken DT40 Tdp1-/-;hTDP1 cells + 20 nM CPT, ATP luminescence, 48 h. Potency, µM (series often up to 46.2 µM), without a hit: at the highest dose activity change, negative = growth inhibition, usual class: inhibitors. hit rate 12% among 420,000. AID 686979; further: nearly all actives have a fitted effect of over 55% in size
#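 Chicken DT40 Tdp1-/- cells stably complemented with human TDP1 were seeded at 400 cells/well in medium containing 20 nM camptothecin, exposed to pin-transferred compounds, and grown at 37 °C for at least 48 hr. Viability was read as ATP luminescence.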
# * hit, by the source's call; i = inactive; ? = inconclusive; . = no result given. A selection: hits, their analogues and other compounds. The true share with any hit is near 19%. The call rests on the fitted dose curve; in most records, active means well fitted curve in the direction sought with a large enough effect; inconclusive means small, poorly fitted or top-dose-only effect, or another doubt; inactive means no such curve, though single readings can be large; an effect the other way counts as inactive or inconclusive. Unless noted, on the % scale 0 is the no-effect control and ±100 the full control effect; potency means the concentration at half of the fitted maximal effect.
SMILES,DT40 TDP1 no CPT,KB-V1 MDR tox,HT1080 IDH1KD tx,KB-3-1 tox,HT1080NT lethal,TDP1 cell CPT
C=C1C(=O)[C@]23C[C@H]1CCC2[C@@]1(C)C(C[C@@H]3O)[C@](C)(C(=O)OC)CC[C@@H]1O (some centres undefined),0.517µM*,i,2.31µM*,13µM*,2.31µM*,1.03µM*
O=C(Cn1cnc2c(OCc3ccccc3)ncnc21)NCc1ccccn1,-6.9%,i,-0.1%,i,5.0%,-3.1%
COc1ccc(/C=C/C(=O)c2ccccc2)c(OC)c1,-18.5%,?,?,i,?,-22.1%
O=C(NCCN1C(=O)S/C(=C\c2ccc(OC(F)F)cc2)C1=O)c1cnccn1,2.06µM*,8.2µM*,?,5.8µM*,?,1.84µM*
CCOC(=O)c1c(NC(=O)CSc2nnnn2-c2ccccc2OCC)sc2c1CC(C)(C)NC2(C)C,14.6µM*,?,?,?,?,?
COc1ccc(NC(=O)CSc2cn(CCNC(=O)c3c(F)cccc3F)c3ccccc23)cc1,?,i,.,i,.,?
C=CCOC(=O)C1=C(C)NC(SCC(=O)N(CC)CC)=C(C#N)C1c1ccco1 (centres undefined),?,i,9.8%,i,11.6%,-11.5%
COc1ccc(SC[C@H](CC(C)C)N2CCN(CCc3ccccc3)CCC2=O)cc1,18.4µM*,i,-20.6%,?,?,14.6µM*
O=C(Nc1ccc(S(=O)(=O)N2CCCC2)cc1)c1cc(=O)c2ccccc2o1,-9.7%,i,17.4%,i,28.6%,?
Cc1ccc(S(=O)(=O)N2CCCCC2)cc1C(=O)Nc1ccc(N2CCOCC2)cc1,12.6µM*,i,?,i,-11.1%,?
CSc1ncccc1C(=O)N1CCOc2ccc(C(C)(O)CCn3cccn3)cc2C1 (centres undefined),-1.5%,.,.,.,.,0.9%
CC1CC/C(=C\c2ccc3c(c2)OCO3)C(=O)/C1=C/c1ccc2c(c1)OCO2 (centres undefined),?,i,?,25.9µM*,?,?
COc1ccc(CNC(=O)c2ccc3c(c2)CCN3S(=O)(=O)c2ccc(C)cc2)cc1,13µM*,i,.,i,.,10.3µM*
Cc1onc(-c2ccccc2Cl)c1C(=O)N1CC(C)CC(C)C1 (centres undefined),10.3µM*,?,-15.2%,i,-23.1%,14.6µM*
COc1ccc(NC(=O)CSc2cn(CCNC(=O)c3ccc(OC)cc3)c3ccccc23)cc1,25.9µM*,i,.,i,.,?
Nc1ccn([C@@H]2O[C@H](CNC(=O)[C@@H](N)CSCc3ccccc3)[C@@H](O)[C@H]2O)c(=O)n1,-16.6%,?,6.8%,i,3.9%,-17.4%
COc1ccc(OC)c(N/C(=N/c2nc(C)cc(C)n2)NC(C)=O)c1,7.31µM*,i,10.9%,i,22.4%,?
CCOC(=O)c1ccc(N2CCN(c3cccc(OC)c3)CC2)c(NC(=O)Nc2ccc(OCC)cc2)c1,-23.2%,.,.,.,.,?
